In the library only some 11% were active in any assay of this set; here they are far more common.
NPR1 antag = Natriuretic polypeptide receptor (hNpr1) antagonism - Primary qHTS. HEK293 hNpr1 GloSensor cGMP, ANP-stimulated luminescence. Potency, µM (series often up to 46.3 µM), inactives show at the top dose activity change, negative = inhibition, usual class: inhibitors. 1.6% of 76,000 active; calls by dose curve; note: nearly all actives have a fitted effect of over 60% in size
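HEK293 cells stably expressing human Npr1 and cGMP GloSensor pGS-40F, loaded 2 h with 2% GloSensor reagent, given compound 30 min at room temperature. Luminescence read before and 20 min after 0.1 nM hNppA.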
HEK cytotox = Cytotoxic Profiling in HEK 293 Cell Line of Diverse Libraries Using Quantitative High-Throughput Screening; 6.6% of 94,000 active; HEK 293 viability, ATP luminescence (CellTiter-Glo), 48-72 h; Potency, µM (titrated, usually from 115 µM), inactives show at the top dose activity change, negative = cytotoxicity, most hits filed as inhibitors; note: nearly all actives have a fitted effect of over 60% in size
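HEK 293 cells seeded at 250 cells/well were exposed to compound for 48 or 72 hr at 37 degree Celsius. Viability taken as ATP content by CellTiter-Glo luminescence.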
3T3 cytotox = Cytotoxic Profiling in NIH 3T3 Cell Line of Diverse Libraries Using Quantitative High-Throughput Screening. 4.3% of 94,000 active. NIH 3T3 viability, CellTiter-Glo ATP luminescence, 48-72 h. Potency, µM (top dose mostly 96.7 µM), for inactives: at the top dose activity change, negative = cytotoxicity, most hits filed as inhibitors; note: nearly all actives have a fitted effect of over 55% in size
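Luminescent ATP readout (CellTiter-Glo, 10 min RT) after 48 or 72 hr compound exposure of NIH 3T3 cells seeded at 400 cells/well in 1536-well format; quantitative HTS.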
FLuc inh = Firefly luciferase inhibition profiling of diverse chemical library using quantitative high-throughput screening; Luciferin 4-monooxygenase (Photinus pyralis), P08659; purified P. pyralis luciferase, luminescence, biochemical; Potency, µM (doses to about 115 µM), actives largely listed as inhibitors; 2.5% of 76,000 active; note: nearly all actives have a fitted effect of over 65% in size
Target sequence (P08659 whole entry, looked up): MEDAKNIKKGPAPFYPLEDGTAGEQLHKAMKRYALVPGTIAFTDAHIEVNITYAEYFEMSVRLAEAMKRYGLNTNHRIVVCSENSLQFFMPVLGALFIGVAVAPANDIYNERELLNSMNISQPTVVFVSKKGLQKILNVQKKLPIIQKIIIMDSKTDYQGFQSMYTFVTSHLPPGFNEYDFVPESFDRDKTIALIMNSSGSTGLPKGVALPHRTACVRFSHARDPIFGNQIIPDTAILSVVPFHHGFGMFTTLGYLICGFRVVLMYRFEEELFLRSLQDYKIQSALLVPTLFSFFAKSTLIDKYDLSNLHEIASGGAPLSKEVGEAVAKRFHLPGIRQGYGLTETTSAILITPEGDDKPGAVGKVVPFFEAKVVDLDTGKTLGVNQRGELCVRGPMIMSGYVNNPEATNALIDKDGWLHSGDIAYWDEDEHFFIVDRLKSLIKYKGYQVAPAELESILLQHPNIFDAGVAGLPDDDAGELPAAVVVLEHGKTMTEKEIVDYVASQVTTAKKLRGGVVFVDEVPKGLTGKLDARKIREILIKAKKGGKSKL
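Luminescence read by CCD imager after adding enzyme (10nM final) to wells holding compound, titrated in qHTS. Substrates 10uM each D-luciferin and ATP; buffer 50mM Tris acetate pH 7.5, 10mM Mg acetate, Tween-20, BSA.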
* = called active by the depositor; i = inactive; ? = inconclusive; nt = not tested or not shown; [ ] = remark or other dose. Unless noted, calls come from the whole dose curve; as a rule, active = well fitted curve in the direction sought with a large enough effect; inconclusive = small, poorly fitted or top-dose-only effect, or another doubt; inactive = no such curve, though single readings can be large; an effect the other way counts as inactive or inconclusive. % is set by controls: 0 for no effect and ±100 for the full control effect; potency is the fitted concentration of half-maximal effect.

SMILES | NPR1 antag | HEK cytotox | 3T3 cytotox | FLuc inh
CN(C)Cc1ccccc1-c1ccc2n(c1=O)C[C@H]1C[C@@H]2CN(C(=O)c2cccs2)C1 | 0%[70.6 µM] | -10%[172 µM] | -8%[174 µM] | i
CC(C)(C)CC(=O)N1C[C@@H]2C[C@H](C1)c1ccc(NC(=O)c3ccco3)c(=O)n1C2 | 0%[70.6 µM] | -1%[172 µM] | 5%[174 µM] | i
CC(C)(C)c1ccc(NC(=O)OC[C@H]2C[C@@H]3CCN2C[C@@H]3c2cc(C3CCCC3)nc(-c3ccncc3)n2)cc1 | 5% | 20µM* | 20µM* | ?
COc1ccc(CC(=O)N2[C@H]3CC[C@@H]2c2cnc(-c4ccc(F)cc4)nc2C3)cc1OC | -29% | 79µM* | -19% | i
COc1cc2c(cc1OCc1ccccc1)NC(=O)C21CCN(c2ncccn2)CC1 | -27%[70.6 µM] | ? | ? | i
COc1cc2c(cc1Oc1ccccc1)NC(=O)C21CCN(C(=O)c2ccnn2C)CC1 | ? | 71µM* | ? | i
COc1cc2c(cc1OCc1ccccc1)N(C(=O)c1ccn(C)n1)CC21CCN(C)CC1 | 3% | -21% | ? | i
COc1ccccc1-c1cc([C@H]2CN3CC[C@H]2C[C@@H]3CNS(C)(=O)=O)n(C)n1 | 7%[70.6 µM] | i | -13%[174 µM] | i
Cc1nc(-c2ccc(N(C)C)cc2)cc([C@H]2CN3CC[C@H]2C[C@@H]3CNC(=O)NC(C)C)n1 | 1%[70.6 µM] | ? | 89µM* | i
C#CCN(C)C[C@H]1CN2CC[C@H]1C[C@@H]2CNC(=O)c1ccccc1 | -1%[70.6 µM] | 3%[172 µM] | -2%[174 µM] | i
FC(F)(F)CN1C2CCC1CN(c1nnc(Cl)c3ccccc13)C2 | nt | 79µM* | ? | nt
CCCCOC(=O)N1C[C@H](C(=O)OCC)[C@H]2c3ccccc3N(CCOC)C(=O)[C@]21C | nt | ? | -29%[46.1 µM] | nt
CSc1cccc(NC(=O)NC[C@H]2C[C@@H]3CCN2C[C@@H]3CN(C)c2ccccc2)c1 | -17%[70.6 µM] | 25µM* | 32µM* | ?
Nc1ncccc1CN1C[C@H](c2ccc3c(c2)OCO3)[C@@H]2[C@H]1C1CCN2CC1 | -1% | 0% | -9% | i
CCOC(=O)[C@H]1CN(C(=O)OCC(C)(C)C)[C@]2(C)C(=O)N(C)c3ccccc3[C@H]12 | nt | -26%[57.5 µM] | ? | nt
COc1cc2c(cc1OCC1CC1)NC(=O)C21CCN(c2ccnc(C)n2)CC1 | -7%[70.6 µM] | 79µM* | ? | i
O=C1NC2(CCCN(Cc3cccnc3)C2)COc2ccccc21 (stereo not given) | -23%[70.6 µM] | 89µM* | 35µM* | i
COc1cc2c(cc1OCc1ccccc1)NC(=O)C21CCN(c2ccnc(C)n2)CC1 | ? | 28µM* | ? | ?
O=S(=O)(NC[C@H]1C[C@@H]2CCN1C[C@@H]2CN1CCc2ccccc21)c1ccc(Cl)cc1 | 4% | 20µM* | 28µM* | i
CC[C@H]1CN2CC[C@H]1C[C@@H]2CNC(=O)Nc1cccc(SC)c1 | 2%[70.6 µM] | -24%[172 µM] | -22%[174 µM] | i
CC(=O)c1ccc(NC(=O)OC[C@H]2C[C@@H]3CCN2C[C@@H]3c2cc(C3CCCC3)nc(-c3ccncc3)n2)cc1 | -17% | 32µM* | 22µM* | i
Cc1nc(-c2cccs2)cc([C@H]2CN3CC[C@H]2C[C@@H]3CNC(=O)c2ccc(C(F)(F)F)cc2)n1 | -5% | ? | ? | i
CS(=O)(=O)NC[C@H]1C[C@@H]2CCN1C[C@@H]2CN1CCc2ccccc2C1 | 8%[70.6 µM] | -21%[172 µM] | -22%[174 µM] | i
COc1ccc(CN(Cc2ccc(OC)cc2)C[C@H]2C[C@@H]3CCN2C[C@@H]3c2cc(C3CCCC3)nn2C)cc1 | 2% | 25µM* | 20µM* | i
O=C(Cc1ccc(Cl)nc1)N1CCN(CCCn2nc3n(c2=O)CCCC3)CC1 | nt | 3% | -15% | nt
SMILES | NPR1 antag | HEK cytotox | 3T3 cytotox | FLuc inh
Cc1ccc(C(=O)NC[C@H]2C[C@@H]3CCN2C[C@@H]3c2cc(-c3ccccc3Br)nc(C)n2)cc1 | -5% | ? | ? | i
O=C1NC2(CCCN(Cc3ccncc3)C2)COc2ccccc21 (stereo not given) | -18%[70.6 µM] | 71µM* | 32µM* | i
CC[C@H]1CN2CC[C@H]1C[C@@H]2COC(=O)Nc1cccc2ccccc12 | -9%[70.6 µM] | ? | 50µM* | i
COc1cc2c(cc1OCc1ccccc1)N([S+](=O)([O-])c1cccnc1)CC21CCN(C)CC1 | 2% | ? | 14µM* | i
CCN1CCCN(C(=O)Cc2ccccc2)CC12CCOCC2 | nt | -3% | -20% | nt
Cc1nc(-c2ccccc2Br)cc([C@H]2CN3CC[C@H]2C[C@@H]3CNC(=O)c2ccc(N(C)C)cc2)n1 | -8% | 28µM* | ? | i
CC(=O)c1cccc(NC(=O)OC[C@H]2C[C@@H]3CCN2C[C@@H]3c2cc(C3CCCC3)nc(C)n2)c1 | -8% | 14µM* | ? | i
COc1cc2c(cc1Oc1ccccc1)NC(=O)C21CCN(c2ncc(F)cn2)CC1 | -17%[70.6 µM] | 89µM* | ? | i
COc1cccc([C@H]2CN(C(=O)c3cnc(C)cn3)[C@@H]3C4CCN(CC4)[C@H]23)c1 | 0% | i | -16% | i
Cc1nc(-c2cccs2)cc([C@H]2CN3CC[C@H]2C[C@@H]3CNC(=O)c2ccccc2)n1 | -16%[70.6 µM] | ? | ? | i
COc1ccc(S(=O)(=O)NC[C@H]2C[C@@H]3CCN2C[C@@H]3CN2CCc3ccccc32)cc1 | 2%[70.6 µM] | 28µM* | 40µM* | i
COc1ccc(S(=O)(=O)NC[C@H]2C[C@@H]3CCN2C[C@@H]3CN2CCCCC2)cc1 | 3%[70.6 µM] | 112µM* | 100µM* | i
CC(=O)Nc1ccc(S(=O)(=O)NC[C@H]2C[C@@H]3CCN2C[C@@H]3c2cc(-c3ccc(N(C)C)cc3)nc(C)n2)cc1 | -2% | 22µM* | 25µM* | ?
COc1cc2c(cc1OCc1ccccc1)NC(=O)C21CCN(Cc2c(C)noc2C)CC1 | ? | 25µM* | ? | ?
Cc1noc(C)c1CC(=O)N1[C@H]2CC[C@@H]1c1cnc(-c3ccc(F)cc3)nc1C2 | -16% | ? | ? | i
COc1cc2c(cc1OCc1ccccc1)N([S+](=O)([O-])c1ccc3c(c1)CCO3)CC21CCN(C)CC1 | -9% | ? | ? | i
CC[C@H]1CN2CC[C@H]1C[C@@H]2COC(=O)Nc1cc(OC)cc(OC)c1 | 3%[70.6 µM] | 100µM* | ? | i
C#C[C@H]1CN2CC[C@H]1C[C@@H]2CNCc1ccc(C(F)(F)F)cc1 | 0%[70.6 µM] | ? | -26%[174 µM] | i
Cc1cc(C[C@@H]2COC[C@@H]2NC(=O)c2cn(C)c3ccccc23)on1 | 3% | -18% | -1% | i
Cc1ccc(C(=O)NC[C@H]2C[C@@H]3CCN2C[C@@H]3c2cc(-c3cccs3)nc(C)n2)cc1 | -20%[70.6 µM] | ? | 28µM* | i
CCOC(=O)[C@H]1CN(C(=O)/C=C/c2ccccc2)[C@]2(C)C(=O)N(CCOC(C)=O)c3ccccc3[C@H]12 | nt | -27%[57.5 µM] | ? | nt
CC[C@H]1CN2CC[C@H]1C[C@@H]2CNCc1ccc(OC)cc1 | -4%[70.6 µM] | ? | -24%[230 µM] | i

Compound activity: PubChem, National Center for Advancing Translational Sciences (NCATS)
